Source: PubChem (National Center for Advancing Translational Sciences (NCATS))
DT40 TDP1 no CPT = qHTS for Inhibitors of human tyrosyl-DNA phosphodiesterase 1 (TDP1): qHTS in cells in absence of CPT. DT40 Tdp1-/- hTDP1 cells, no CPT, ATP luminescence, 48 h. Potency, µM (highest dose often 46.2 µM), for inactives: at the top dose activity change, negative = growth inhibition, most hits filed as inhibitors. 420,000 tested, 15% active; note: potency is the fitted concentration of half-maximal effect; % is set by controls: 0 for no effect and ±100 for the full control effect; nearly all actives have a fitted effect of over 55% in size
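Luminescent ATP content (CellTiter-Glo) served as the growth readout. Knockout chicken DT40 cells expressing human TDP1 were exposed to compounds without camptothecin for a minimum 48 hr at 37 °C.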
TDP1 inh = qHTS Assay for Inhibitors of Tyrosyl-DNA Phosphodiesterase (TDP1) | Tyrosyl-DNA phosphodiesterase 1 (Homo sapiens), Q9NUW8 | recombinant TDP1, AlphaScreen DNA substrate cleavage | Potency, µM (doses to about 130 µM), for the others: at the top dose activity change, negative = inhibition, actives largely listed as inhibitors | 350,000 tested, 0.28% active | AID 485290, 2010; note: potency is the fitted concentration of half-maximal effect; % is set by controls: 0 for no effect and ±100 for the full control effect; nearly all actives have a fitted effect of over 40% in size
Target sequence (Q9NUW8 whole entry, looked up): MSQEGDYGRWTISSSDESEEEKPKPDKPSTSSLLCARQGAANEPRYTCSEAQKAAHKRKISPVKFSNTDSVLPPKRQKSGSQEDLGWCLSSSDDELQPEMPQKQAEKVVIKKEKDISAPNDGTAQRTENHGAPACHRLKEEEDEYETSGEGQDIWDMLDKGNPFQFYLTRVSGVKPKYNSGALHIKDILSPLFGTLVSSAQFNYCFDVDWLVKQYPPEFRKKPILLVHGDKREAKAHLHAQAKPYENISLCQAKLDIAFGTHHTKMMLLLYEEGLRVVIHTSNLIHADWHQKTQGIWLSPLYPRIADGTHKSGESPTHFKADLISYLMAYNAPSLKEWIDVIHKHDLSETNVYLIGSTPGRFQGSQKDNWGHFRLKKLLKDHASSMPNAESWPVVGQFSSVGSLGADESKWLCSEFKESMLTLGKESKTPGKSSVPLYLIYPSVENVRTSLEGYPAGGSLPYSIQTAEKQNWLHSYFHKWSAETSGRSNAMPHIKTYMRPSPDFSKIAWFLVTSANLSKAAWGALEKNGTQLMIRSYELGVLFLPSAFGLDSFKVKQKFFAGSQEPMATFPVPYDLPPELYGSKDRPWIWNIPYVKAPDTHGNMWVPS
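Recombinant E. coli-expressed Tdp1 (1 nM) preincubated with compound 15 min at RT, then 5'-biotin/3'-phosphotyrosine-FITC DNA substrate (15 nM) added for 5 min. AlphaScreen beads (10 ug/ml) added, 10 min RT; tyrosine-FITC cleavage read as signal loss.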
IL-1B inflam inh = qHTS for Inhibitors of Inflammasome Signaling: IL-1-beta AlphaLISA Primary Screen; THP-1 LPS/ATP IL-1B secretion, AlphaLISA, 16 h; hits give low values; 360,000 tested, 4.7% active; AID 743279, 2014; activity change, % at 57.5 µM; in the data active = activity change below about -50%; inconclusive = mostly about -30% to -49%; note: % is set by controls: 0 for no effect and ±100 for the full control effect
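Secreted IL-1B measured by AlphaLISA bead assay after 16 h compound exposure of THP-1 cells; compounds (final up to 57.5 uM) added 1 h before LPS (250 ng/mL) and ATP (1.25 mM) stimulation; lower signal means less secretion.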
HepG2 tox = qHTS for Inhibitors of TGF-b: Cytotox Counterscreen | HepG2 CAGA-GFP viability, ATP luminescence, 18 h | Potency, µM (top dose mostly 46.1 µM), inactives show top-dose activity change, negative = cytotoxicity, actives largely listed as cytotoxic | 410,000 tested, 0.76% active | AID 588856, 2011; note: potency is the fitted concentration of half-maximal effect
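HepG2 CAGA-GFP cells (1000/well, DMEM with 1% FBS) received compound, then TGF-beta at 500 pg/mL final, and were incubated 18 hours at 37 degrees C. Viability was read by CellTiter-Glo luminescence. Media-only wells were set as complete cell-killing and DMSO as no toxicity.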
TGFb inhibitor = qHTS for Inhibitors of TGF-b; 410,000 tested, 1.2% active; HepG2 CAGA-GFP TGF-b/SMAD3 reporter, GFP fluorescence, 18 h; TGF-beta stimulated, 500 pg/mL final; AID 588855, 2011; Potency, µM (top dose mostly 46.1 µM), for the others: top-dose activity, negative = inhibition, hits mostly inhibitors; note: potency is the fitted concentration of half-maximal effect; % is set by controls: 0 for no effect and ±100 for the full control effect; nearly all actives have a fitted effect of over 65% in size
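Smad-responsive CAGA-GFP expression was quantified in HEPG2 cells exposed to compounds and 500 pg/mL final TGF-beta for 18 h at 37 degrees C; unstimulated wells defined full inhibition.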
DT40 TDP1 CPT = qHTS for Inhibitors of human tyrosyl-DNA phosphodiesterase 1 (TDP1): qHTS in cells in presence of CPT; AID 686979, 2013; chicken DT40 Tdp1-/-;hTDP1 cells + 20 nM CPT, ATP luminescence, 48 h; 420,000 tested, 12% active; Potency, µM (highest dose often 46.2 µM), for inactives: at the highest dose activity change, negative = growth inhibition, hits mostly inhibitors; note: potency is the fitted concentration of half-maximal effect; % is set by controls: 0 for no effect and ±100 for the full control effect; nearly all actives have a fitted effect of over 55% in size
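Cell growth measured by CellTiter-Glo luminescence after a minimum 48 h, 37 C compound exposure with 20 nM CPT in Tdp1-knockout DT40 cells stably expressing hTDP1, seeded 400/well; qHTS titration format.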
Active calls of the source: *; [ ] = remark or other dose. Hits are enriched below; roughly 19% of the tested compounds scored in any of these assays. Unless noted, calls come from the whole dose curve; as a rule, active = well fitted curve in the direction sought with a large enough effect; inconclusive = small, poorly fitted or top-dose-only effect, or another doubt; inactive = no such curve, though single readings can be large; an effect the other way counts as inactive or inconclusive.

C[C@@H](O)C#C[Si](C)(C)c1ccccc1 was read as TDP1 inh 4%.
`COc1ccc(-c2ccnc(SCC(=O)N3CCN(c4ccccc4)CC3)n2)cc1` gave DT40 TDP1 no CPT 5%, TDP1 inh 1%, IL-1B inflam inh 8, HepG2 tox 39%, TGFb inhibitor 25% and DT40 TDP1 CPT -5%.
Screening O=C(CSc1nccn1Cc1ccco1)Nc1ccc(OC(F)(F)F)cc1 returned DT40 TDP1 no CPT -30%, TDP1 inh 7%, HepG2 tox -19%, TGFb inhibitor -1% and DT40 TDP1 CPT inconclusive.
`COc1cc(O)c(C(CCN2CCCCC2)c2cc(OC)c(OC)c(OC)c2)c(OC)c1` (configuration not stated) gave DT40 TDP1 no CPT -24%, TDP1 inh 4%, IL-1B inflam inh -26, HepG2 tox 1%, TGFb inhibitor 3% and DT40 TDP1 CPT inconclusive.
Screening CCC(CC)c1nnc(NC(=O)CCS(=O)(=O)Cc2ccccc2)s1 returned DT40 TDP1 no CPT 15µM*, TDP1 inh 11%, IL-1B inflam inh -18, HepG2 tox 18%, TGFb inhibitor -6% and DT40 TDP1 CPT inconclusive.
`Cc1ccc(-c2cn3nc(N4CCCC(C(=O)Nc5ccc(F)cc5)C4)sc3n2)cc1` (configuration not stated) gave DT40 TDP1 no CPT 18µM*, TDP1 inh 5%, HepG2 tox -26%, TGFb inhibitor -17% and DT40 TDP1 CPT 16µM*.
For Cc1ccc(C)c(CN2C(=O)c3ccccc3Sc3ccc(C(=O)NCCCOC(C)C)cc32)c1 the results were DT40 TDP1 no CPT 21µM*, TDP1 inh 5%, HepG2 tox -24%, TGFb inhibitor inconclusive and DT40 TDP1 CPT inconclusive.
Screening CCOC(=O)c1c(-c2ccc(C)cc2C)csc1NC(=O)c1ccccc1Cl returned DT40 TDP1 no CPT inconclusive, TDP1 inh 0%[12.3 µM], HepG2 tox -1%, TGFb inhibitor 3% and DT40 TDP1 CPT inconclusive.
For COC(=O)c1ccccc1NC(=O)c1nn(C)c2c1COc1ccccc1-2 the results were DT40 TDP1 no CPT -2%, TDP1 inh 3%, HepG2 tox -38%, TGFb inhibitor -6% and DT40 TDP1 CPT -5%.
COc1ccc(CNc2oc(COc3cccc(C)c3)nc2C#N)cc1 was read as DT40 TDP1 no CPT inconclusive, HepG2 tox -39%, TGFb inhibitor inconclusive and DT40 TDP1 CPT 4.1µM*.
Screening O=S(=O)(c1ccccc1)c1nc(-c2ccco2)oc1NCCN1CCOCC1 returned DT40 TDP1 no CPT -3%, TDP1 inh 7%, IL-1B inflam inh 14, HepG2 tox -21%, TGFb inhibitor 2% and DT40 TDP1 CPT -19%.
OCCN(CCO)c1ccc(/C=C/c2ccnc3ccccc23)cc1 was read as DT40 TDP1 no CPT 14µM*, HepG2 tox -11%, TGFb inhibitor 1% and DT40 TDP1 CPT 8.9µM*.
For COc1cccc(Cn2c(CNC(=O)C(C)C)nc3cccnc32)c1 the results were DT40 TDP1 no CPT 13%, TDP1 inh 0%, HepG2 tox -13%, TGFb inhibitor -1% and DT40 TDP1 CPT -10%.
For Cc1cccc(N(Cc2ccccc2)C(=O)c2ccc(F)c(S(=O)(=O)N3CCOCC3)c2)c1 the results were DT40 TDP1 no CPT inconclusive, TDP1 inh 1%, IL-1B inflam inh -7, HepG2 tox -2%, TGFb inhibitor 0% and DT40 TDP1 CPT inconclusive.
